The source of these data is the supplement of paper PMC10127200.

SMILES strings stand for the structures. Where a name gives a salt, the structure may show the parent alone.

This assay has as its system DU145. Kind of assay: Euclidean distance of Cell Painting phenotypic profile (signed KS, 77 features) to DMSO centroid (dimensionless distance); 5 or 10 uM (library dependent); higher = stronger phenotypic change vs DMSO (phenoactivity). Particulars: 48 h. An outline of the steps: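 Phenoactivity is defined as the Euclidean distance from a compound profile to the median vehicle profile. Each profile comprised 77 Harmony features, scored as signed Kolmogorov-Smirnov statistics versus same-plate vehicle wells, then plate-position corrected, correlation-weighted and replicate-averaged at the top dose. Five cancer lines and one healthy fibroblast line were exposed to library compounds for 48 h at 10 or 5 uM (0.1% DMSO final).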
The molecule `O=C(OC[C@H]1O[C@@H](OC(=O)c2cc(O)c(O)c(OC(=O)c3cc(O)c(O)c(O)c3)c2)[C@H](OC(=O)c2cc(O)c(O)c(OC(=O)c3cc(O)c(O)c(O)c3)c2)[C@@H](OC(=O)c2cc(O)c(O)c(OC(=O)c3cc(O)c(O)c(O)c3)c2)[C@@H]1OC(=O)c1cc(O)c(O)c(OC(=O)c2cc(O)c(O)c(O)c2)c1)c1cc(O)c(O)c(OC(=O)c2cc(O)c(O)c(O)c2)c1` [Tannic acid] gave an Euclidean distance of 1.47.

`NC1CCN(c2nc3c(cc2F)c(=O)c(C(=O)O)cn3-c2ccc(F)cc2F)C1` (stereo not given) [Tosufloxacin p-Toluenesulfonate Hydrate] displayed an Euclidean distance of 0.829.

As to `O=c1cc(N2CCOCC2)oc2c(-c3cccc4c3sc3ccccc34)cccc12`, the Euclidean distance is 2.15.

For `CC(C)Oc1ccc2c(=O)c(-c3ccccc3)coc2c1` [Ipriflavone (Osteofix)], the Euclidean distance was 1.15.

In turn, `CNCCC(Oc1ccc(C(F)(F)F)cc1)c1ccccc1` (stereo not given) [Fluoxetine HCl] had an Euclidean distance of 1.21.

For `FC(F)(F)c1ccc(CNc2ccc(Cc3c[nH]c4ncc(Cl)cc34)cn2)cn1` [Pexidartinib (PLX3397)], the Euclidean distance was 1.04.

For the molecule `Cc1ccc([C@@H]2O[C@H](CO)[C@@H](O)[C@H](O)[C@H]2O)cc1Cc1ccc(-c2ccc(F)cc2)s1` [Canagliflozin hemihydrate], the Euclidean distance was determined as 0.936.

With `CC1(C)CCC[C@]2(C)[C@H]3CC(=O)O[C@]3(C)CC[C@@H]12` [Sclareolide], the Euclidean distance came out at 1.35.

Molecule `Cc1ccc2c(Cl)cc(Cl)c(O)c2n1` [Chlorquinaldol] returned an Euclidean distance of 1.54.

On to `COc1ccc(CN2CCN(C(c3ccc(F)cc3)c3ccc(F)cc3)CC2)c(OC)c1OC` [Lomerizine 2HCl], for which the Euclidean distance was found to be 1.02.

The molecule `C#Cc1cccc(Nc2ncnc3cc(OCCOC)c(OCCOC)cc23)c1` [Erlotinib] showed an Euclidean distance of 1.94.

Molecule `Oc1c2ccccc2c2c3c(cccc13)N=N2` showed an Euclidean distance of 0.792.

`CC[C@@H]1/C=C(\C)C[C@H](C)C[C@H](OC)[C@H]2O[C@@](O)(C(=O)C(=O)N3CCCC[C@H]3C(=O)O[C@H](/C(C)=C/[C@@H]3CC[C@@H](O)[C@H](OC)C3)[C@H](C)[C@@H](O)CC1=O)[C@H](C)C[C@@H]2OC` [Ascomycin (FK520)] returned an Euclidean distance of 1.28.

`CC(C)(C(=O)O)c1ccc(C(O)CCCN2CCC(C(O)(c3ccccc3)c3ccccc3)CC2)cc1` (stereo not given) [Fexofenadine HCl] had an Euclidean distance of 0.779.

Take `CCC(=O)NS(=O)(=O)c1ccc(-c2c(-c3ccccc3)noc2C)cc1` [Parecoxib]: the Euclidean distance worked out at 0.471.

In turn, `Cn1cc(-c2ccc3c(c2)ncn3-c2cc(NS(=O)(=O)C3CC3)cc(-c3ccc(F)cc3F)c2)cn1` gave an Euclidean distance of 1.26.

For `COC(=O)/C=C/C(=O)OCCN1C(=O)CCC1=O` [Diroximel Fumarete], the Euclidean distance stood at 1.17.

In turn, `N=C(N)N` [Guanidine HCl] gave an Euclidean distance of 0.525.

In the case of `O=C(O)c1ccccc1O` [Salicylic acid], the Euclidean distance stood at 0.898.

As for `CCCC(CCC)C(=O)O` [Divalproex Sodium], the Euclidean distance worked out at 0.425.

For `C[C@@H](O)[C@H]1C(=O)N2C(C(=O)O)=C(S[C@@H]3CN[C@H](C(=O)N(C)C)C3)[C@H](C)[C@H]12` [Meropenem Trihydrate], the Euclidean distance came to 0.738.

The molecule `Cc1ccc(C(=O)N(CCCN)[C@@H](c2nc3cc(Cl)ccc3c(=O)n2Cc2ccccc2)C(C)C)cc1` displayed an Euclidean distance of 4.25.

`CC(=O)Nc1cccc2c1c(Sc1ccc(Cl)cc1)c(C)n2CC(=O)O` had an Euclidean distance of 1.15.

As for `C=CC1=C(C(=O)O)N2C(=O)[C@@H](NC(=O)/C(=N\O)c3csc(N)n3)[C@H]2SC1` [Cefdinir], the Euclidean distance was determined as 2.48.

`Cc1cc(-c2ncc(CC(=O)Nc3ccc(-c4cnccn4)cn3)cc2C)ccn1` registered an Euclidean distance of 0.884.

The molecule `CC1=C(CC(=O)O)c2cc(F)ccc2/C1=C\c1ccc([S+](C)[O-])cc1` (stereo not given) [Sulindac] yielded an Euclidean distance of 0.975.

`Cc1ccc(C(=O)Nc2ccc(CN3CCN(C)CC3)c(C(F)(F)F)c2)cc1C#Cc1cnc2cccnn12`: the Euclidean distance came out at 6.75.

The molecule `CN1C(=O)[C@@H](NC(=O)c2n[nH]c(Cc3ccccc3)n2)COc2ccccc21` displayed an Euclidean distance of 1.8.

Regarding `CN(C)CCN(Cc1ccc(Cl)cc1)c1ccccn1` [Chloropyramine hydrochloride], the Euclidean distance was 1.39.

`CCCN(CCC)C(=O)C1=Cc2ccc(-c3ccc(C(=O)N4CCCC4)cc3)cc2N=C(N)C1` [Motolimod (VTX-2337)] showed an Euclidean distance of 1.35.
